“And” between values parts separate entries of the source, which are not always exact repeats. Identical values can stand only once. Results filed as inconclusive are left out. Where a call stands in place of a potency, no number is given. The source made the active and inactive calls. Calls come from the whole dose curve.

This passage reports Potency results from PubChem BioAssay (Tox21).
Potency is the fitted concentration of half-maximal effect.

This test can be described thus: qHTS assay for small molecules that induce genotoxicity in human embryonic kidney cells expressing luciferase-tagged ATAD5 - cell viability (AID 651634). Note: nearly all actives have a fitted effect of over 25% in size. To be noted: HEK293T ATAD5-luc cells viability, CellTiter-Fluor, 15.5 h; series mostly up to 83.3 µM. The source says: National Center for Advancing Translational Sciences [NCATS]
NIH Chemical Genomics Center [NCGC]
U.S. Environmental Protection Agency [EPA]
National Institutes of Environmental Health Sciences [NIEHS]
National Toxicology Program [NTP]
U.S. Food and Drug Administration [FDA]
Enhanced Level of Genome Instability Gene 1 (ELG1; human ATAD5) protein levels increase in response to various types of DNA damage. Using a luciferase reporter-gene tagged with ElG1, a cell-based assay [developed by Kyungjae Myung, NHGRI, NIH] was used to measure the induction of ATAD5 in human embryonic kidney cells (HEK293T). So, increase in luciferase activity can be used to identify the compounds that cause genetic stress. In addition to genotoxicity, these cells were also used to test for cytotoxicity by measuring the protease activity within live cells.
Tox21 Assay Protocol Summary:
For cytotoxicity screening, 2,000 cells in 5 uL/well were dispensed into white, solid-bottom 1536-well plates using a Multidrop Combi (Thermo Scientific) dispenser. Following transfer of 23 nL compound or DMSO vehicle by a pin tool, the plates were incubated 15.5 hr at 37C and 5% CO2. 1 ul CellTiter-Fluor reagent (Promega, Madison, WI) was then added to each plate and following 30 min incubation at 37C, fluorescence intensity was quantified on a ViewLux CCD-based plate reader.
For `CC(C)OB(OC(C)C)OC(C)C`, the Potency entry was “inactive”.
On to `O=C1OC2(c3cc(Br)c(O)c(Br)c3Oc3c2cc(Br)c(O)c3Br)c2c(Cl)c(Cl)c(Cl)c(Cl)c21`, for which the Potency is 9.7 µM (active) and 37.1 µM (active).
Turning to `CCCC(=O)O`, the Potency result is “inactive”.
Take `c1ccc2c(c1)Oc1ccccc1S2`: the Potency result is “inactive”.
Turning to `OCCO`, the Potency result is “inactive”.
In the case of `COc1ccc(C(=O)CC(=O)c2ccc(C(C)(C)C)cc2)cc1`, the Potency result was “inactive”.
In the case of `Nc1ncnc2nc[nH]c12` it was “inactive”.
Consider `CC(CCC(=O)O)(c1ccc(O)cc1)c1ccc(O)cc1`, for which the Potency entry is “inactive”.
For the compound `CC(=O)c1ccccn1`, the Potency entry was “inactive”.
Turning to `CCC(C)(O)CCCC(C)C` (stereo not given), the Potency result is “inactive”.
With `CCCCNS(=O)(=O)c1ccccc1`, the Potency result is “inactive”.
For `O=C(/C=C/C=C/c1ccc2c(c1)OCO2)N1CCCCC1`, the Potency entry was “inactive”.
As to `c1ccncc1`, the Potency entry was “inactive”.
In the case of `Cc1[nH]c(=O)c(C#N)cc1-c1ccncc1` it was “inactive”; in that of `Cc1cccc([N+](=O)[O-])c1C`, “inactive”.
For the compound `CCC(C)CO` (stereo not given), the Potency result was “inactive”.
Take `CCCCCCCCCC(=O)OC`: the Potency result is “inactive”.
For `CCCCc1oc2ccccc2c1C(=O)c1cc(I)c(OCCN(CC)CC)c(I)c1`, the Potency result is “inactive”.
For the compound `c1ccc2c(c1)c1cccc3ccc4cccc2c4c31`, the Potency result was “inactive”.
As to `COC(C)COC(C)COC(C)CO` (stereo not given), the Potency result was “inactive”.
Turning to `Nc1ccc(Nc2ccccc2)cc1`, the Potency entry is “inactive”.
As to `O=C(Nc1ccc(Cl)cc1)Nc1ccc(Cl)c(Cl)c1`, the Potency was 9.44 µM (active).
The value for `O=C(c1ccccc1)c1ccc(O)cc1O` was “inactive”.
With `OC1CCCCCCCCCCC1`, the Potency result was “inactive”.
Regarding `COc1c(Cl)c(Cl)c(Cl)c(Cl)c1Cl`, the Potency entry was “inactive”.
On to `O=C=Nc1ccc(Cc2ccc(N=C=O)cc2)cc1`, for which the Potency entry is “inactive”.
In the case of `CC(=O)C1(C)CC2=C(CCCC2(C)C)CC1C` (stereo not given) it was “inactive”; in that of `Cc1cccc(N(C)C(=S)Oc2ccc3ccccc3c2)c1`, “inactive”.
Consider `Cc1cccc(C(=O)O)c1`, for which the Potency entry was “inactive”.
Regarding `c1ccc2cc(Nc3ccc(Nc4ccc5ccccc5c4)cc3)ccc2c1`, the Potency result is “inactive”.
As to `C#C[C@]1(O)CC[C@H]2[C@@H]3CCC4=Cc5oncc5C[C@]4(C)[C@H]3CC[C@@]21C`, the Potency result was “inactive”.
Consider `CNCCCC12CCC(c3ccccc31)c1ccccc12`, for which the Potency entry was “inactive”.
`CCOCCOCCO`: the Potency result was “inactive”.
On to `Clc1nc(Cl)c(Cl)c(Cl)c1Cl`, for which the Potency result was “inactive”.
The value for `CCC(C)c1ccccc1O` (stereo not given) was “inactive”; that for `Brc1cc(Oc2cc(Br)c(Br)c(Br)c2Br)c(Br)c(Br)c1Br` was “inactive”; that for `O=P(O)(O)O` was “inactive”.
In the case of `CC(C)CC(C)(O)C#CC(C)(O)CC(C)C` (stereo not given) it was “inactive”; in that of `Nc1ncn([C@@H]2O[C@H](CO)[C@@H](O)[C@H]2O)c(=O)n1`, 750 nM (active) and 1.37 µM (active); in that of `Nc1ccccc1N`, “inactive”.
